FBPA Giardia inh: Giardia lamblia aldolase inhibition. purified Giardia FBPA. Potency, µM (highest dose often 59.6 µM), without a hit: at the top dose activity, negative = inhibition, hits mostly inhibitors. 290,000 compounds, 0.71% hits. AID 2451; further: potency means the concentration at half of the fitted maximal effect; on the % scale 0 is the no-effect control and ±100 the full control effect; nearly all actives have a fitted effect of over 55% in size
Target sequence (A8B2U2 whole entry, looked up): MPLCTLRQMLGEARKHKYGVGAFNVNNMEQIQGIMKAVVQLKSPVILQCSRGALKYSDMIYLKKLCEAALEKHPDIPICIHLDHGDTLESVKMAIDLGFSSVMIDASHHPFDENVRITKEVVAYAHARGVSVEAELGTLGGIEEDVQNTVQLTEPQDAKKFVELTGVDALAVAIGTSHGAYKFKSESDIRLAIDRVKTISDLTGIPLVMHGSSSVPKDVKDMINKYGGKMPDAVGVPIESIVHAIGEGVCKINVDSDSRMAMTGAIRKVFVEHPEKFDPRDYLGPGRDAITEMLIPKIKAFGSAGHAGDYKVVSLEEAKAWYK
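40 nM FBPA preincubated 10 min at RT with compound (up to 57.5 uM final), then substrate plus GAPDH/TPI/NAD/arsenate coupling and diaphorase/resazurin added. Fluorescence read after 20 min at RT, 525/598 nm.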
Pf growth 48h: inhibits P. falciparum growth in the first generation, 48 h; P. falciparum luciferase growth in erythrocytes, 48 h; Potency, µM (highest dose often 28.7 µM), without a hit: top-dose activity change, negative = inhibition, hits mostly inhibitors; 310,000 compounds, 5.9% hits; AID 504832; further: potency means the concentration at half of the fitted maximal effect; on the % scale 0 is the no-effect control and ±100 the full control effect
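Luciferase-expressing P. falciparum in infected erythrocytes (2% hematocrit, 0.1% parasitemia final) in RPMI 1640/0.5% Albumax were exposed to compound for 48 hours at 37 C, 5% CO2; growth read as luminescence.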
CHX counter: counter-screen hit for Shiga toxin inhibitors, cycloheximide. cell reporter, cycloheximide protein synthesis inhibition counterscreen. max response, %. 300,000 compounds, 12% hits. AID 2314; in the data active means max response mostly above about 13%, no sharp cut-off; inactive means mostly below about 14%; further: read at 38.3 µM for the half of the compounds with a filed dose; 0% is about no effect
NS1 inh: influenza NS1 inhibition; Potency, µM (titrated, usually from 46.1 µM), inactives show at the top dose activity, positive = more growth; 270,000 compounds, 0.4% hits; calls by dose curve; further: potency means the concentration at half of the fitted maximal effect; actives are rising curves; nearly all actives have a fitted effect of over 50% in size
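A cell-based growth assay was used: compounds that relieve NS1-induced slow growth of budding yeast raise OD600. Assay medium was yeast nitrogen base with ammonium sulphate and -URA supplement, pH 6.0, with 2% galactose.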
Pf growth 96h: inhibits malaria parasite growth, 96 h | P. falciparum luciferase reporter growth, 96 h | Potency, µM (series often up to 28.7 µM), for the others: top-dose activity change, negative = inhibition, most hits filed as inhibitors | 320,000 compounds, 6.9% hits; further: potency means the concentration at half of the fitted maximal effect; on the % scale 0 is the no-effect control and ±100 the full control effect
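Infected RBCs, 2% Hct / 0.05% parasitemia final; luciferase-reporter P. falciparum; cpd 96 h, 37 C, 5% CO2; luciferase detection reagent; luminescence.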
Shiga inhibitor: Shiga toxin inhibition; Vero cells, Shiga toxin protein synthesis inhibition reporter; inhibition, % at 38.7 µM; 290,000 compounds, 9.2% hits; AID 2315; in the data active means inhibition mostly above about 28%, no sharp cut-off; inactive means mostly below about 43%; further: 0% is about no effect
Starred values were filed as active, the others as inactive; ? = inconclusive; · = no result shown; [ ] = dose if it differs, or a comment. This is a sample that favours compounds with a hit; in the whole collection about 21% have one here. Unless noted, the call rests on the fitted dose curve; in most records, active means well fitted curve in the direction sought with a large enough effect; inconclusive means small, poorly fitted or top-dose-only effect, or another doubt; inactive means no such curve, though single readings can be large; an effect the other way counts as inactive or inconclusive.

SMILES | FBPA Giardia inh | Pf growth 48h | CHX counter | NS1 inh | Pf growth 96h | Shiga inhibitor
O=C(Cc1ccccc1)NNC(=O)Nc1cccc(Cl)c1 | 4.6% | 13.5% | -2.9 | 7.3% | 0.0% | -33.1
O=C1c2cccc(OCC(=O)N3CCCc4ccccc43)c2CCN1Cc1ccccc1 | -4.9% | ? | 14.2* | -4.4% | ? | 20.4
Cn1c(=O)c(C(=O)CSc2nnc(Nc3ccccc3)s2)c(N)n(Cc2ccccc2)c1=O | -9.8% | ? | -4.9 | 5.9% | · | -16.7
CCN(CC)CC(O)Cn1c(C)c(-c2ccccc2)c2cc([N+](=O)[O-])ccc21 (stereo not given) | -4.0% | · | -6.2 | -3.4% | 21.2% | -8.2
Cc1ccc(-c2nnn(CC(=O)N(CC3CCCO3)C(C(=O)NC3CCCC3)c3ccc(O)cc3)n2)o1 (stereo not given) | 2.5% | -21.3% | -1.5 | 0.4% | 30.0% | -5.5
COc1ccc(/C=N/NC(=O)c2ccncc2)cc1[N+](=O)[O-] | -4.1% | 28.9% | 1.9 | · | 4.15µM* | -7.9
NC(=O)CC(NC(=O)c1ccc(Br)cc1)c1ccc(N2CCCCCCC2)c([N+](=O)[O-])c1 (stereo not given) | 26.4% | 20.4% | -2.1 | ? | 2.94µM* | -3.1
COC(=O)/C=C1\SC(N)=NC1=O | 1.8% | ? | -3.0 | 6.1% | ? | -4.9
Cn1c2ccsc2c2cnn(Cc3ccc(F)cc3)c(=O)c21 | · | ? | · | · | 8.7% | ·
O=c1cc(C(F)(F)F)[nH]c(=S)n1-c1ccccc1 | -18.6% | 6.8% | 1.4 | 2.7% | 3.4% | -2.1
O=[N+]([O-])c1ccc(-c2csc3[n+]2CCS3)cc1 | 3.3% | · | -2.8 | -1.5% | 9.28µM* | -15.0
Cc1cc(C)c(NC(=S)NC(CO)(CO)CO)c(C)c1 | 1.5% | 4.0% | 8.1 | 2.2% | 15.0% | -22.3
CCOC(=O)c1ccc(NC(=O)Nc2ccc(F)cc2)cc1 | -0.4% | · | 20.9* | -94.7% | 13.1µM* | 30.1
COc1ccc(CNC(=O)C2COc3ccccc3O2)c(OC)c1 (stereo not given) | 12.8% | -6.0% | 30.5* | -0.4% | -1.4% | 103.1*
COc1ccccc1C(=O)NCCn1cc(SCC(=O)Nc2cc(C)on2)c2ccccc21 | -8.7% | ? | 5.1 | -5.9% | -0.7% | 4.6
COc1ccc(OC)c(/C(C)=N/Nc2ccc(C(=O)O)cc2)c1 | 16.9% | 139.1% | 37.6* | -8.4% | 76.9% | 54.6*
COc1ccc(CNC(=O)C2CC(=O)N(C3CCCCC3)C2)cc1 (stereo not given) | -7.7% | 5.9% | 8.0 | 13.4% | ? | -6.4
C/C(CCN1CCCc2nc(C)c(C)cc21)=N\O[C@@H](C)CN1CCCCc2nc(C)c(C)cc21 | 3.0%[12.9 µM] | · | · | · | · | ·
C[C@@](O)(CNS(=O)(=O)c1ccccc1)c1ccccc1 | · | · | · | -0.3% | · | ·
Cc1cc(N2CCN(Cc3nc(-c4ccc(F)cc4)oc3C)CC2)cc(C)n1 | -5.3% | ? | -1.3 | 3.2% | 11.7µM* | 13.0
CN=C(c1ccc(C)cc1)n1c(=S)nc(-c2ccc(C)cc2)n(C)c1=S | -17.6% | ? | 43.0* | -4.7% | ? | 84.7*
CC(C)(C)N1C(=O)[C@H]2[C@H]3[C@H](O)[C@H](O)C/C(=N/NC(=O)OCc4ccccc4)[C@@H]3CC[C@@H]2C1=O | -0.2%[12.9 µM] | · | · | · | · | ·
CCN1CCN(C(c2ccccn2)c2c(NC(=O)c3ccccc3)sc(C)c2C)CC1 (stereo not given) | 0.6% | ? | -5.0 | 11.3% | 13.1µM* | -16.3
CCC(C)NC(=O)c1ccc(NS(=O)(=O)c2ccc3[nH]c(=O)[nH]c3c2)cc1 (stereo not given) | · | 22.7% | 28.0 | -2.2% | ? | 13.3*
Cc1c(NC(=O)c2cc3ccccc3oc2=O)c(=O)n(-c2ccccc2)n1C | 5.3% | · | 42.4* | 1.3% | 56.4% | 86.0*
SMILES | FBPA Giardia inh | Pf growth 48h | CHX counter | NS1 inh | Pf growth 96h | Shiga inhibitor
O=S(=O)(NCC1CN(S(=O)(=O)c2c(F)cccc2F)C1)c1ccc2c(c1)OCCO2 | · | -18.2% | 5.7 | · | 5.7% | -7.3
NC(N)=NN=C1CCCCCCCCCCC1 | -2.6% | 10.4µM* | -4.6 | 4.5% | 3.7µM* | -14.3
Cc1nc2nc(SCC(=O)c3cccc([N+](=O)[O-])c3)[nH]c2cc1Br | -18.1% | ? | 31.4* | ? | 11.7µM* | 29.8*
O=C(Cc1ccc(Cl)cc1)Nc1ccccn1 | -4.2% | 39.2% | 35.6* | -2.9% | -1.3% | 24.3
CCC(COC(=O)Nc1cccc(C)c1C)NC(=O)OCC(C)C (stereo not given) | -1.9% | 4.3% | -4.0 | 2.9% | ? | -10.1
CCCCNc1c(-c2ccc(SC3CCCCC3)c(OC)c2)nc2ccc(Cl)cn12 | · | 8.28µM* | · | · | 2.08µM* | ·

Source: PubChem
